Measurements from ChEMBL document CHEMBL3988442, “University of Dundee, Small-Polar-MMV Screening Library” (2021).
For some of these results: Measured potencies and affinities stand elsewhere.

Legend:
Design in all cases: scale not given: direction of the effect not stated beside the values
[1] = molecular target: Protein translocase subunit SecA (Escherichia coli (strain K12)) (UniProt P10408); test: Assay to Identify E. coli SecA ATPase Inhibitors; assay type: functional; settings: 30 µM
[2] = molecular target: T1, Ubiquitin-activating enzyme e1, putative (Leishmania donovani (strain BPK282A1)) (UniProt E9BSI1); test: Leishmania donovani Ubiquitin Activating Enzyme (LdE1); assay type: functional; settings: 30 µM
T1 sequence (whole entry): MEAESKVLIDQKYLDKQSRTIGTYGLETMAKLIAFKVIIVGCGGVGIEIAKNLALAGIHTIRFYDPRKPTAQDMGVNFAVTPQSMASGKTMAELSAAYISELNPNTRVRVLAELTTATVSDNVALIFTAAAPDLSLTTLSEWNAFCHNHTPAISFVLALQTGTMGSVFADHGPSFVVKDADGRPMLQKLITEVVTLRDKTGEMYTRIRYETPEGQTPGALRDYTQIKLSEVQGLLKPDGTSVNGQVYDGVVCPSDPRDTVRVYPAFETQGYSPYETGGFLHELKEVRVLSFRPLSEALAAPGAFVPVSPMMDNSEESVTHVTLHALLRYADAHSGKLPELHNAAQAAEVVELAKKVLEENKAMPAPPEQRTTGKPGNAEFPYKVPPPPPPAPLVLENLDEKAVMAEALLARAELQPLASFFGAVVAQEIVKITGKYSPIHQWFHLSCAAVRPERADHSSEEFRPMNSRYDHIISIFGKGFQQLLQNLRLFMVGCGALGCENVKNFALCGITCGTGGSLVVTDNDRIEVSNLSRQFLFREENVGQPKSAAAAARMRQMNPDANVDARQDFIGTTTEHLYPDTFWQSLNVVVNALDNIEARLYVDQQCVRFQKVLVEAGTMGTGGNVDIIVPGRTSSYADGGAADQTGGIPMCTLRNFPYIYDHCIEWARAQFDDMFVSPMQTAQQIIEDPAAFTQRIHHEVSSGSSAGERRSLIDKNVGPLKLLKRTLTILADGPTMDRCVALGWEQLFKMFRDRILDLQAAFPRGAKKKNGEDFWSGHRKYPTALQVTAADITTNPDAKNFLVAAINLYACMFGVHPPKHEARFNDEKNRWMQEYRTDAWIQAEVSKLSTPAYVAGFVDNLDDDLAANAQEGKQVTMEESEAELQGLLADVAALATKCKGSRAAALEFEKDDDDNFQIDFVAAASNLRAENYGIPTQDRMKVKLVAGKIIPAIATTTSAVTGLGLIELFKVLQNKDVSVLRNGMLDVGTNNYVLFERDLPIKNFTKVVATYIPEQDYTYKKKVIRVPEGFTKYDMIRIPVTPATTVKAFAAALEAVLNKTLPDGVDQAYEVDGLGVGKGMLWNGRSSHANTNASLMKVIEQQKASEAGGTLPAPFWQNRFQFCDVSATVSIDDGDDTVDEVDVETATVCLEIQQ

[3] = molecular target: AMP-activated protein kinase, AMPK (Homo sapiens) (UniProt P54646+O43741+P54619+Q9UGJ0+Q9Y478+Q13131+Q9UGI9); test: AMP-dependent Kinase enzyme assay. An in vitro enzyme assay that detects ADP turnover that is directly proportional to AMPK activity. This uses naive AMPK that is activated during the assay with MK-8722; assay type: functional; settings: 30 µM
[4] = molecular target: Sialic acid-binding Ig-like lectin 9 (Homo sapiens) (UniProt Q9Y336); test: Hs-Siglec9 ALPHAscreen SOP 20170721; settings: 10 µM
[5] = system: Trypanosoma cruzi; test: Trypanosoma cruzi phosphomannomutase and mannose-1-phosphate guanylyltransferase assay; assay type: functional; settings: 10 µM
[6] = molecular target: T2, Arginase-2, mitochondrial (Homo sapiens) (UniProt P78540); test: in vitro enzyme assay to detect the production of urea directly proportional to the activity of Arginase II; assay type: functional; settings: 33.3 µM; further: in the data most compounds retested in dose-response had high values
T2 sequence (whole entry): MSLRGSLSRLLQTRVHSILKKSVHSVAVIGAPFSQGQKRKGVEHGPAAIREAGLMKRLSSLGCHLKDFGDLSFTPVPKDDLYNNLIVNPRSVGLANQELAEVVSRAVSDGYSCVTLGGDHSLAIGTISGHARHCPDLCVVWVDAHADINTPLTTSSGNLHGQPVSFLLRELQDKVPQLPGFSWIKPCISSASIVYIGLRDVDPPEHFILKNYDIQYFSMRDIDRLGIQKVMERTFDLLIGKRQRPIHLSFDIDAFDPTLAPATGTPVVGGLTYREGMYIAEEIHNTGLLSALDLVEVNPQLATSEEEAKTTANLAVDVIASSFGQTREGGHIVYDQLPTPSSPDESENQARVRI

[7] = molecular target: T3, Proteasome subunit beta (Trypanosoma cruzi) (UniProt O96673); test: Trypanosoma cruzi proteasome chymotrypsin-like activity (TcProtChymo) assay.; further: in the data most compounds retested in dose-response had high values; assay type: functional; settings: 9.37 µM
T3 sequence (whole entry): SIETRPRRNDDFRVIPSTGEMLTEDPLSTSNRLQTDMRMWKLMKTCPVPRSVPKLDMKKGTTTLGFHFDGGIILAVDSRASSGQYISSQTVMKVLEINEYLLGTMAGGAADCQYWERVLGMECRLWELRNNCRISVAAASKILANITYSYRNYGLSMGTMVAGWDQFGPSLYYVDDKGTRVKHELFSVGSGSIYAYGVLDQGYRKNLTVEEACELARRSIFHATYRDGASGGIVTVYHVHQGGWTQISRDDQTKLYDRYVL

[8] = species: Homo sapiens; test: To identify inhibition of the IFN signalling (Jak-Stat) pathway via expression of an eGFP reporter gene under the control of an IFN-stimulated response element (ISRE) containing MxA promoter.; assay type: functional; settings: 30 µM
[9] = molecular target: T4, Tyrosyl-tRNA synthetase, putative (Trypanosoma cruzi (strain CL Brener)) (UniProt Q4DSP6); test: Trypanosoma cruzi tyrosyl tRNA synthetase (TcYRS) _High Tyrosine SOP; assay type: functional; settings: 30 µM; further: in the data most compounds retested in dose-response had high values
T4 sequence (whole entry): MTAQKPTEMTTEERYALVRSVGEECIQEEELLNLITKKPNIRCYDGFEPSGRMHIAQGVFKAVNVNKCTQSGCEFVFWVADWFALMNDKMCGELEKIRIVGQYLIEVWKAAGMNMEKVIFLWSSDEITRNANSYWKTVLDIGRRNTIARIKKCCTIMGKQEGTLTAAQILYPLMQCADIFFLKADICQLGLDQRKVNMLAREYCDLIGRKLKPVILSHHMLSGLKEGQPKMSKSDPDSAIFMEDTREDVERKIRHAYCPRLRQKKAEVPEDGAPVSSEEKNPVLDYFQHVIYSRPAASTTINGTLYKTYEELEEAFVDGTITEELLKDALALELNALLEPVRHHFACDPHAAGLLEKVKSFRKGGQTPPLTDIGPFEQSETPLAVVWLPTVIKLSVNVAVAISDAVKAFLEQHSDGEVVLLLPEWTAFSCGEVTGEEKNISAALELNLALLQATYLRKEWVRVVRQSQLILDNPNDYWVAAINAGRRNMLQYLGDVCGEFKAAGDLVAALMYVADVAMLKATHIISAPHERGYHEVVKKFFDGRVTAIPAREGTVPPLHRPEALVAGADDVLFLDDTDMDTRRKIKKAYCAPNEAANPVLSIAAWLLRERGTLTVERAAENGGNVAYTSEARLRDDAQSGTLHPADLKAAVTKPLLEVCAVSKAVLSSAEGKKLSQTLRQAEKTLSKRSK

[10] = molecular target: T4, Tyrosyl-tRNA synthetase, putative (Trypanosoma cruzi (strain CL Brener)); test: Trypanosoma cruzi tyrosyl tRNA synthetase (TcYRS) SOP; assay type: functional; settings: 30 µM
[11] = molecular target: Chromo domain-containing protein 1 (Saccharomyces cerevisiae (strain ATCC 204508 / S288c) (Baker's yeast)) (UniProt P32657); test: ScCHD-1 Enzyme Inhibition Assay; assay type: functional; settings: 30 µM; further: in the data most compounds retested in dose-response had high values
Sequence of Chromo domain-containing protein 1 (Saccharomyces cerevisiae (strain ATCC 204508 / S288c) (Baker's yeast)) (P32657 whole entry, the tested form may be a part): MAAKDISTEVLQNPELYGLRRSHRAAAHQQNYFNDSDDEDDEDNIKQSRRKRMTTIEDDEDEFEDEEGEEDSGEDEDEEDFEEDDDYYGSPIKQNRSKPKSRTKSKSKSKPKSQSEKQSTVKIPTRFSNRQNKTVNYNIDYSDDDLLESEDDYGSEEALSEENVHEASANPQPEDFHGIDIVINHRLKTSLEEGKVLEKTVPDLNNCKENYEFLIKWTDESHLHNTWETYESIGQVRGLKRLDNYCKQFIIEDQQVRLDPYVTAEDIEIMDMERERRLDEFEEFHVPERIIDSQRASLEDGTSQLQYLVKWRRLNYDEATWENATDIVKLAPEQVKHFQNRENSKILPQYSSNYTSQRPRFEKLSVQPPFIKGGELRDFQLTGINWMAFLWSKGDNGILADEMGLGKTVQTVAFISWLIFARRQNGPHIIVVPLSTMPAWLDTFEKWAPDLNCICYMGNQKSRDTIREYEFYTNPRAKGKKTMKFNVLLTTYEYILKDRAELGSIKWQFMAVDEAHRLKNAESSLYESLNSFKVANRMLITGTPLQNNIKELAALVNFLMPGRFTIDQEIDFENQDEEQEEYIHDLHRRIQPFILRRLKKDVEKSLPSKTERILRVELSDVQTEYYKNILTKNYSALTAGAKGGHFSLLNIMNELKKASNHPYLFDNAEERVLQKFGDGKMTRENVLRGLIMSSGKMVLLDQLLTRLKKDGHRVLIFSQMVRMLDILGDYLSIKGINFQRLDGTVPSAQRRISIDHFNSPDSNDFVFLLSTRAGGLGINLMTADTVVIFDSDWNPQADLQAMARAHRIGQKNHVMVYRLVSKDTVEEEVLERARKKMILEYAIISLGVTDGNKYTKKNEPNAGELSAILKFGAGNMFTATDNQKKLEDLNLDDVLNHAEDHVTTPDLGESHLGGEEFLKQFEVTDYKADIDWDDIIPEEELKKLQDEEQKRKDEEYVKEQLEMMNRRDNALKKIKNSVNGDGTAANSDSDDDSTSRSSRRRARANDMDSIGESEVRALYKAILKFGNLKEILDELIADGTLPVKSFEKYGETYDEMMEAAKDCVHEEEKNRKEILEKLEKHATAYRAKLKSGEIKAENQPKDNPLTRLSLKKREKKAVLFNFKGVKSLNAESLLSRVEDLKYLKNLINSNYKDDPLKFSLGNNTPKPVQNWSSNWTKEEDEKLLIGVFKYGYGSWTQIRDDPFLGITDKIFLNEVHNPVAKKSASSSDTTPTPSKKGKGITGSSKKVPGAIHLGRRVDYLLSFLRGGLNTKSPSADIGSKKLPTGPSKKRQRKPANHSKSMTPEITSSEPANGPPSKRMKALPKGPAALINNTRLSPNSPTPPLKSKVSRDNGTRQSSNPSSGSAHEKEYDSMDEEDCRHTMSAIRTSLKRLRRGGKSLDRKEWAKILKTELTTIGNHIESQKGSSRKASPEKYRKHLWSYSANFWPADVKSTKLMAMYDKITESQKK

Sequence of Protein translocase subunit SecA (Escherichia coli (strain K12)) (P10408 whole entry): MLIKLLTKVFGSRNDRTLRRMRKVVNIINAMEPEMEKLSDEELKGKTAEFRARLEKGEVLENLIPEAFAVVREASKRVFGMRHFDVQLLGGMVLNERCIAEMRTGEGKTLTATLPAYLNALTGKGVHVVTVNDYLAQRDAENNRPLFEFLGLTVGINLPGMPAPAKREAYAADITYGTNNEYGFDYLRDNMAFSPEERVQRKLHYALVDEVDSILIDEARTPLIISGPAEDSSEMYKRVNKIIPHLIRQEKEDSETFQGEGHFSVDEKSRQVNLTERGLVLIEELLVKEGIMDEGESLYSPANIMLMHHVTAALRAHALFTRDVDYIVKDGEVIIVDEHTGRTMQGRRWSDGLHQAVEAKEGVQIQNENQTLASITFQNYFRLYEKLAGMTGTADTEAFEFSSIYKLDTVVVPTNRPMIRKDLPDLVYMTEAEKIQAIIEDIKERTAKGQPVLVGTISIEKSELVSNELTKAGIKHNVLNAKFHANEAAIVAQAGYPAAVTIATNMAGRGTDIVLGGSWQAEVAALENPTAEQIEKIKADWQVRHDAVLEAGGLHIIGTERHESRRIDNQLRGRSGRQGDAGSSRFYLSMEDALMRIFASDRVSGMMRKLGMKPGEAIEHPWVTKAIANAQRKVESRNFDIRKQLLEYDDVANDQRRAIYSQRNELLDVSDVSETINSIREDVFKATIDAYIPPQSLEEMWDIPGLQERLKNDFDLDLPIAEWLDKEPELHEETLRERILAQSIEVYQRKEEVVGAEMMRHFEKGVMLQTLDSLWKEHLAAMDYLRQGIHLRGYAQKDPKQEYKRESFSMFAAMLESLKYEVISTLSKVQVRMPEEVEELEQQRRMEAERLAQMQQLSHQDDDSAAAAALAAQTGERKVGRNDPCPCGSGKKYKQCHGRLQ
Sequence of Sialic acid-binding Ig-like lectin 9 (Homo sapiens) (Q9Y336 whole entry): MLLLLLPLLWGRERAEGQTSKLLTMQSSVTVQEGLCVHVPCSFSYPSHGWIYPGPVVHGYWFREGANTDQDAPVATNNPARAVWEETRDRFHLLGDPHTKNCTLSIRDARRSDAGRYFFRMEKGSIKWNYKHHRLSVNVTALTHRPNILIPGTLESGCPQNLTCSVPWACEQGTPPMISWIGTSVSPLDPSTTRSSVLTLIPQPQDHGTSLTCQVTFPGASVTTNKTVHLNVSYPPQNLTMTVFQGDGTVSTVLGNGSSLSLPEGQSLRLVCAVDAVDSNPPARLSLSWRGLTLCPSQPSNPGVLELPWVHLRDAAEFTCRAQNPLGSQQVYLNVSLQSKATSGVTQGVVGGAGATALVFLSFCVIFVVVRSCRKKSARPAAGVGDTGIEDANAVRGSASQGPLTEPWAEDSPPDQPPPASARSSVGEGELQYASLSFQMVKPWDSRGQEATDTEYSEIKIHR

Row | Structure (SMILES) | Percent Effect [1] [%] | Percent Effect [2] [%] | Percent Effect [3] [%] | Percent Effect [4] [%] | Percent Effect [5] [%] | Percent Effect [6] [%] | Percent Effect [7] [%] | Percent Effect [8] [%] | Percent Effect [9] [%] | Percent Effect [10] [%] | Percent Effect [11] [%]
1 | O=C(CN1CC(n2cccn2)C1)NCCCc1ccccc1 | 0.869 | -13.5 | 10.2 | 12.8 | 6.41 | 1.29 | -0.179 | -9.65 | 1.98 | 11 | 1.45
2 | Cc1c[nH]c(CN(C)C(=O)c2cccc(CCC(C)(C)O)c2)n1 | -4.48 | 8 | -4.37 | 15.8 | 5.16 | 20.3 | 18 | -2.28 | 3.83 | 16.1 | -3.88
3 | Cn1cc(-c2csc(N3CCOCC3)n2)cn1 | -3.35 | 1.39 | -45.6 | -2.23 | 1.26 | 2.21 | 0.702 | 1.08 | 15.8 | 28.2 | -0.624
4 | Cn1cccc1C1CCCN1C(=O)NCCCn1cccn1 (stereo not drawn) | -1.96 | 2.67 | -3.95 | -0.718 | -0.0974 | -2.08 | 6.28 | 8.34 | 4.92 | 8.64 | -1.47
5 | COc1ccccc1OCC(=O)Nc1ncccc1Cl | -3.19 | 15.3 | -6.62 | 22.9 | 2.62 | -2.65 | 4.39 | -9.45 | 3.16 | 10.3 | -3.43
6 | O=C(CCc1cscn1)N1CCCC(n2ccnc2)C1 (stereo not drawn) | -6.32 | 1.27 | 6.89 | -0.321 | -2.36 | 0.645 | 0.343 | -13.2 | 8.33 | 5.06 | -12.3
7 | COCCC(=O)N1CC[C@@H](N(C)C)[C@@H]1Cc1ccccc1 | -3.9 | 5.33 | 10.6 | 4.93 | -0.394 | -1.17 | 5.37 | -2.67 | 5.32 | 6.41 | -0.866
8 | CC(C)Cc1noc(CN2CCC(NC(=O)c3cccs3)CC2)n1 | -4.22 | 15.6 | 5.36 | 8.56 | 3.64 | -8.28 | 19 | 3.93 | 6.45 | 16.1 | -6.14
